Hits are enriched below; roughly 1.7% of the tested compounds scored in any of these assays.
Rin1-Abl PPI inh: inhibitors of Rin1-Abl protein binding, primary screen, biochemical, TR-FRET. Tyrosine-protein kinase ABL1 (Homo sapiens) + Ras and Rab interactor 1 (Homo sapiens), …. actives 0.4% (n = 360,000). inhibition, % at 7.35 µM; in the data active = inhibition above about 5%, passing the limit was not always enough
LYPLA1 inh: LYPLA1 inhibitors, primary screen, counter-screen for PME1 inhibitor project, biochemical, fluorescence polarization, FP-Rh probe ABPP; Acyl-protein thioesterase 1 (Homo sapiens), O75608; recombinant LYPLA1; inhibition, % at 5.9 µM; actives 0.16% (n = 320,000); AID 2174, 2009;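 active = inhibition above the mean of all tested compounds plus 3 SD, set per campaign, cut at about 14% in these data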;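 also: inhibitors block serine hydrolase probe labeling of LYPLA1 so polarization falls; 0% = enzyme with DMSO and 100% = wells lacking LYPLA1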
Target sequence (O75608 whole entry, looked up): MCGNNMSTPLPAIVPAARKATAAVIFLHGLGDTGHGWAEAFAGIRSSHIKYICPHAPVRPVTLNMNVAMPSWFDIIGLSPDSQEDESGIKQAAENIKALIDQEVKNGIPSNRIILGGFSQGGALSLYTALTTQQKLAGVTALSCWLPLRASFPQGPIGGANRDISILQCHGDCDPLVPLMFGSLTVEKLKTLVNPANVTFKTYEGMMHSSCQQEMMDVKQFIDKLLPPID
PREPL inh: PREPL enzyme inhibitors, primary screen, biochemical, fluorescence polarization; AID 2751, 2010; recombinant PREPL, fluorescence polarization activity-based probe; actives 0.68% (n = 320,000); Prolyl endopeptidase-like (Homo sapiens), Q4J6C6; inhibition, % at 5.96 µM; in the data active = inhibition above about 43%;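 also: 0% = enzyme with DMSO and 100% = wells lacking enzyme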
Hck Nef HTS: inhibitors of Nef-activated human Hck kinase, primary screen, biochemical, Z-Lyte FRET, 384-well, Hck-YEEI. Tyrosine-protein kinase HCK (Homo sapiens), P08631. Recombinant Hck-YEEI plus Nef, Z-Lyte FRET kinase assay. inhibition, % at 20 µM. actives 0.68% (n = 220,000). AID 463187, 2010;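 active = Hck-Nef kinase inhibition above about 50%, limit read from the data; inactive = inhibition below that limit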;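 also: 0% = DMSO with Hck plus Nef and 100% = Hck alone without Nef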
Target sequence (P08631 whole entry, looked up): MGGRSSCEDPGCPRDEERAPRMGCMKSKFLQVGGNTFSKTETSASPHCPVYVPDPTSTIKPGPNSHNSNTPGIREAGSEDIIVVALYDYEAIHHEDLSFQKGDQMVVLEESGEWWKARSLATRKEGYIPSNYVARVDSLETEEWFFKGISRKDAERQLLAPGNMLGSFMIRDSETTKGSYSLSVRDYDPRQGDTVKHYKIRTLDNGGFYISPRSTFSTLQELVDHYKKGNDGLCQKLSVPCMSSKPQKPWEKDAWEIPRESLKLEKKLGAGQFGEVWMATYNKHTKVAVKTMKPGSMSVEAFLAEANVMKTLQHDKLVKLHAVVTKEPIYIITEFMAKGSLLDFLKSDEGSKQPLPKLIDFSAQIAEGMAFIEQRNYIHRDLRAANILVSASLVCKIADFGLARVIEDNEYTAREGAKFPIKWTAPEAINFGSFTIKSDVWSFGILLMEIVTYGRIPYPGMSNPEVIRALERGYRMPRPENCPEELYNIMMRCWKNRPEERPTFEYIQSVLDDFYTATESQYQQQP
LYPLA2 inh: LYPLA2 inhibitors, primary screen, counter-screen for PME1 inhibitor project, biochemical, fluorescence polarization, FP-Rh probe ABPP; recombinant LYPLA2; actives 0.38% (n = 320,000); AID 2177, 2009; inhibition, % at 5.9 µM; Acyl-protein thioesterase 2 (Homo sapiens), O95372;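 active = inhibition above the screen-wide mean plus 3 SD, limit set per campaign, cut at about 26% in these data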;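 also: 0% = LYPLA2 with DMSO and 100% = wells lacking LYPLA2 enzyme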
p97 ATPase inh: inhibitors of human p97 ATPase, primary screen, biochemical; Transitional endoplasmic reticulum ATPase (Homo sapiens), P55072; recombinant p97 ATPase, Kinase-Glo ATP luminescence, 3 h; inhibition, % at 8 µM; actives 0.42% (n = 220,000); AID 1481, 2009; in the data active = inhibition above about 15%;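 also: 0% = DMSO vehicle and 100% = wells lacking enzyme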
LYPLA1 confirm: LYPLA1 inhibitors, retest, confirmation, counter-screen for PME1 inhibitor project, biochemical, fluorescence polarization, FP-Rh probe ABPP; shares compounds with LYPLA1 inh; recombinant LYPLA1; inhibition, % at 5.9 µM; actives 69% (n = 480);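 active = mean inhibition across replicates above the hit cutoff set in the primary screen, cut at about 15% in these data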;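 also: loss of FP-Rh probe labeling of LYPLA1 seen as lower polarization; 0% = LYPLA1 with DMSO and 100% = wells lacking LYPLA1 enzyme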
LYPLA2 conf: LYPLA2 inhibitors, retest, confirmation, counter-screen for PME1 inhibitor project, biochemical, fluorescence polarization, FP-Rh probe ABPP; shares compounds with LYPLA2 inh; recombinant LYPLA2; inhibition, % at 5.9 µM; actives 72% (n = 1,100); AID 2232, 2010;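 active = mean inhibition across replicates above the hit cutoff set in the primary screen, cut at about 26% in these data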;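 also: blocked labeling of the enzyme by serine hydrolase FP-Rh probe lowers polarization; 0% = enzyme with DMSO and 100% = wells lacking LYPLA2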
* hit, by the source's call; x = no result given.

SMILES | Rin1-Abl PPI inh | LYPLA1 inh | PREPL inh | Hck Nef HTS | LYPLA2 inh | p97 ATPase inh | LYPLA1 confirm | LYPLA2 conf
COc1ccc(-n2nc(C(=O)NCC(=O)N3CCN(c4cccc(Cl)c4)CC3)c3ccccc3c2=O)c(OC)c1 | -0.6 | 49.3* | 15.6 | x | 82.8* | x | 49.0* | 68.5*
O=C(O)C1CCN(Cc2oc(CO)cc(=O)c2O)C1 (stereo not given) | 5.7 | x | x | x | x | x | x | x
COCCC(=O)N1CCC(Oc2ccc(C(=O)NCc3cccc(C)n3)cc2)CC1 | 2.8 | -1.7 | 7.0 | x | -8.3 | x | x | x
COc1ccc(CC(C)N2CCN(Cc3ccccc3)CC2)cc1OC (stereo not given) | -2.1 | 25.5* | 9.5 | x | 27.6* | x | 5.1 | -3.7
COC(=O)c1cc(C)nc2c1C(=O)C(=O)C=C2N1CCOCC1 | -0.7 | 71.5* | 42.7 | x | 79.0* | x | 90.9* | 93.0*
COc1ccc(OCC(O)CN2CCC(CN3C(=O)c4cccc5cccc(c45)C3=O)CC2)cc1 (stereo not given) | -9.9 | 20.0* | 4.2 | x | 68.6* | x | 23.1* | 69.3*
O=C(Nc1ccc(N2CCOCC2)cc1N1CCOCC1)c1ccc([N+](=O)[O-])cc1 | 3.3 | -3.1 | 17.1 | 1.3 | 1.6 | 1.9 | x | x
OCCCNC(=S)Nc1ccc2nc(-c3ccccn3)c(-c3ccccn3)nc2c1 | 1.8 | 3.9 | 5.2 | 0.1 | 0.1 | 5.1 | x | x
O=C(CSc1c(F)c(F)cc(F)c1F)Nc1ccc(C2SCCS2)cc1 | 1.2 | 105.0* | -1.8 | 5.5 | 132.0* | -4.0 | -0.5 | -0.4
O=C(CC1Sc2ccccc2NC1=O)NNc1cccc(Cl)c1Cl (stereo not given) | -2.4 | x | x | x | x | x | x | x
O=C(C1CCCN(Cc2ccc3c(c2)OCO3)C1)N1CCCC1 (stereo not given) | 3.7 | 3.5 | 8.3 | -0.8 | 4.0 | -7.6 | x | x
CCNc1ccccc1CP(=O)(c1ccccc1)c1ccccc1O (stereo not given) | x | 51.5* | 50.6* | x | 63.7* | x | 2.0 | 4.7
CCCC(=Nc1ccc(N)cc1)C1=C(O)C(C(=O)OC)C(C)(C)CC1=O (stereo not given) | 3.1 | 14.6* | 30.8 | -17.4 | 27.5* | 14.5* | 2.2 | 4.6
CCn1c(CSc2n[nH]c(N)n2)nc2cc(C(=O)O)ccc21 | -5.6 | 39.3* | 16.7 | -0.9 | 38.4* | 1.2 | 34.6* | 34.6*
CCn1c(CSc2nnc(-c3ccncc3)n2CCOC)nc2cc(C(=O)O)ccc21 | -0.1 | 31.3* | 23.1 | 14.3 | 39.3* | -3.5 | 33.8* | 33.7*
COc1ccc(Cn2c(-c3ccccc3)nc3c(c(=O)c4ccccc4n3C)c2=O)cc1 | -0.6 | -0.7 | 20.7 | 20.7 | -15.4 | 5.0 | x | x
C/C(=C\c1ccccc1)CN1CCN(c2cccc(Cl)c2)CC1 | 1.4 | 24.7* | 13.1 | 0.9 | 37.4* | 0.4 | 42.5* | 44.1*
COc1cc(/C=C2/SC(N)=NC2=O)ccc1Oc1ccc([N+](=O)[O-])cc1[N+](=O)[O-] | -2.5 | -17.7 | 1.2 | 21.7 | -23.6 | 8.9 | x | x
CCNc1ccc2noc3c2c1C(=O)c1ccccc1-3 | -28.2 | 107.7* | 107.1* | 13.9 | 117.5* | 1.9 | 108.5* | 111.9*
O=C1CCCN1CC(O)CS(=O)(=O)Cc1ccc(Cl)cc1 (stereo not given) | -3.9 | 1.7 | 9.8 | x | 2.3 | x | x | x
O=C1C=C(N2CCCCC2)c2ccccc2C1=O | -1.5 | 40.0* | 12.7 | x | 26.9* | x | 37.3* | 32.2*
O=C(CCCCn1c(=O)[nH]c2ccccc2c1=O)N1CCN(c2cccc(C(F)(F)F)c2)CC1 | 4.2 | 19.9* | -6.6 | 0.4 | 83.2* | 6.7 | 21.8* | 72.6*
Cc1ccc(S(=O)(=O)Nc2ccccc2-c2nc3ccccc3[nH]c2=O)cc1 | 1.2 | 1.2 | -1.4 | x | 0.9 | x | x | x
O=c1ccc2c(-c3ccccc3)c3ccc(O)cc3oc-2c1 | -43.4 | 45.8* | 34.3 | x | 40.9* | x | 33.1* | 29.1*
COc1ccc(Cc2nnc(Nc3ccccc3)s2)cc1Br | 2.8 | 42.2* | 16.0 | x | 42.4* | x | 36.1* | 29.6*
SMILES | Rin1-Abl PPI inh | LYPLA1 inh | PREPL inh | Hck Nef HTS | LYPLA2 inh | p97 ATPase inh | LYPLA1 confirm | LYPLA2 conf
CCOc1ccc(/C=N/Nc2cc(C)nc(N3CCOCC3)n2)cc1 | -1.0 | -5.5 | 2.4 | 16.8 | -3.4 | -6.6 | x | x
Cc1ccc(C(=O)N/N=C/c2ccc(-c3ccc(Br)cc3[N+](=O)[O-])o2)o1 | -5.2 | 18.3* | 25.1 | x | 21.3 | x | -3.4 | x
Cc1cc(C)cc(NC(=O)C(=O)NCCCN2CCCC2=O)c1 | 4.3 | 3.7 | -7.3 | x | 4.4 | x | x | x
O=C(COc1ccc(Cl)cc1)N1CCN(c2ccc([N+](=O)[O-])c(N3CCCCC3)c2)CC1 | -0.2 | 66.4* | 26.6 | 1.0 | 20.7 | 1.7 | 79.4* | x
CC1(Cc2cccc(F)c2)C(=O)Nc2ccc(OC(F)(F)F)cc21 (stereo not given) | -1.1 | x | x | x | x | x | x | x
O=C(C[C@@H]1C/C=C/CC[C@H](Cc2ccc(F)cc2)C(=O)OC[C@@H](Cc2ccccc2)NC1=O)N[C@H](CO)Cc1ccccc1 | 3.0 | x | 12.8 | x | x | x | x | x
N#C/C(=C(/O)c1ccc(Br)s1)c1nc2ccccc2[nH]1 | -2.3 | -2.3 | -9.0 | x | 3.6 | x | x | x
Cn1c(NCCc2ccccc2)cc(=O)n(C)c1=O | 3.1 | -1.6 | 5.2 | 1.1 | 2.3 | 4.6 | x | x
Cc1ccc(CN2CCN(/N=C/C=C/c3ccccc3[N+](=O)[O-])CC2)cc1 | -1.4 | 32.9* | 26.2 | 26.2 | 71.1* | 2.0 | 52.6* | 76.7*
COc1ccc2nc(C)cc(SCC(=O)NNC(=O)COc3ccc(C)cc3)c2c1 | -66.8 | -1.3 | -14.5 | -0.8 | 3.7 | 2.7 | x | x
O=C(NC(=S)Nc1sc2c(c1C(=O)O)CCCC2)c1ccccc1 | 0.9 | 78.2* | 33.1 | x | 96.0* | x | 71.4* | 87.3*
Cc1ccc(-n2c(SCC(=O)c3c(N)n(C4CC4)c(=O)[nH]c3=O)nnc2N2CCOCC2)cc1 | -2.2 | x | x | x | x | x | x | x
CCCNC(=O)c1cc2c3ccccc3n(C)c2s1 | 3.0 | 6.5 | 16.4 | 0.2 | 1.4 | -1.4 | x | x
O=c1[nH]c(Nc2ccccc2)cc2cc(Br)ccc12 | -1.1 | -3.5 | 25.4 | x | 5.6 | x | x | x
O=C1NC(=NCc2ccccc2)NC1(c1ccccc1)c1ccccc1 | 3.8 | x | x | x | x | x | x | x
